From PubChem BioAssay AID488966 (Southern Research Specialized Biocontainment Screening …, 2010)
“And” between values parts separate entries of the source, which are not always exact repeats. Equal values may be shown once. Among all 340,000 compounds or so, about 55 (0.02%) were called active.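 How the source made its calls: active means phage lysis inhibition, versus mean bacterial control, above a set limit; inconclusive means no clear call, values can overlap the other calls; inactive means the rest.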 Only a sample is shown. Results with a measured potency or affinity are listed apart.

assay: inhibition of K1F phage lysis, E. coli UTI89, bacterial capsule biogenesis inhibitors, alamar blue (AID 488966); settings: 2 h; inhibition: at 100 µM, hits give high values unless noted; series mostly up to 300 µM; inhibition of phage lysis: at the top concentration;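 further: capsule biogenesis inhibitors block K1F phage lysis so surviving cells raise fluorescence; higher fluorescence means more inhibition of phage lysis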

inhibition, inactive:
CCC(=O)N1c2ccc(S(=O)(=O)N3CCCCC3)cc2CC1C (configuration not stated) 0.16%
COc1ccc2nc(NC(C)=O)sc2c1 0.03%
COc1ccc(C2=CSC3=C(C(=O)c4cccc(S(=O)(=O)N(C)C)c4)CCN23)cc1 0.33%
NC(N)=N/N=C/c1ccc(OCc2ccccc2)c(OCc2ccccc2)c1 1.28%
Cc1cc2oc3c(c(=O)c2cc1C)C(c1ccc(F)cc1)N(CCCN1CCOCC1)C3=O (configuration not stated) 10.1%
O=C(C1CCCO1)N1CCN(S(=O)(=O)c2ccc(F)cc2)CC1 (configuration not stated) -0.11% [at 50 µM, hits give high values]
COc1cc2cc(C(=O)NCCc3ccccc3)[nH]c2cc1OC -0.295% [at 50 µM, hits give high values]
O=C(Cc1ccsc1)Nc1ccc2c(c1)OCO2 0.48% [at 50 µM, hits give high values]
CC(=O)NC1=NN(C(C)=O)C(C)(c2cccnc2)S1 (configuration not stated) 0.35%
O=C(COc1ccc2c(-c3ccccc3)cc(=O)oc2c1)NCCCn1ccnc1 -2.78%
Cc1ccc(S(=O)(=O)c2c(C)cc(C)nc2Oc2cccc(C)c2C)cc1 1.5%
COc1ccc2cc(C(=O)NCCCN3CCCC3=O)[nH]c2c1 0.11%
O=C(CSc1nnc(CNC(=O)c2ccco2)o1)Nc1nc2ccccc2s1 0.07%
O=C(CSc1nc2ccc(Cl)cc2[nH]1)NCCc1ccc(Cl)cc1 0.86%
O=C(CCCc1nc2ccccc2s1)Nc1ccc(N2CCOCC2)cc1 0.19%
COc1ccc(NC(=O)C(C)N2c3cccc4cccc(c34)S2(=O)=O)cc1 (configuration not stated) 4.61%
CCOCCCNC(=O)CCc1ccc(S(=O)(=O)Nc2ccc(C)cc2)cc1 -0.65%
COc1cccc(C(=O)Nc2ncc3c(n2)CC(C)CC3=O)c1 (configuration not stated) 0.02%
COc1cc(/C=N/O)ccc1OCc1ccccc1Cl 2.6%
Cc1occc1C(=O)NNC(=O)CN1C(=O)NC2(CCCCC2)C1=O 1% [at 50 µM, hits give high values]
c1ccc2c(-c3cncc4ccccc34)cncc2c1 0.59%
CCC(CC)NC(=O)c1cc(OC)c(OC)cc1[N+](=O)[O-] 0.4%
CC(OC(=O)CCCN1C(=O)c2ccccc2C1=O)C(=O)Nc1ncc(Cl)cc1Cl (configuration not stated) 0.75%
COc1ccc(CC(=O)Nc2ccc(N3CCOCC3)cc2)cc1OC -0.16%
COc1cccc(-c2c(C(=O)N/N=C(\C)c3cccs3)nnn2-c2nonc2N)c1 0.38%
COC(=O)c1cc(OC)c(OC)cc1NC(=O)CN1CCOCC1 1.47%
CCS(=O)(=O)C1=NN2C(=N)/C(=C\c3ccc(SCc4ccco4)o3)C(=O)N=C2S1 -0.03%
Cc1cc2oc3c(c(=O)c2cc1C)C(c1ccc(C(C)C)cc1)N(CCCN1CCOCC1)C3=O (configuration not stated) 10.9%
CCCCCCn1c(N2CCN(c3cccc(Cl)c3)CC2)nc2c1c(=O)[nH]c(=O)n2C -0.58%
CC(C)/C=C1\CCc2c([nH]c3ccccc23)C1=O 0%
C/C(=N\NC(=S)NCCc1ccccc1)c1ccc(C#N)cc1 0.17%
Cc1ccc2nc(SCC(=O)Nc3ccccc3N3CCOCC3)c(C#N)cc2c1 -1.09%
Cc1cc(C)c2sc(NNC(=O)C3COc4ccccc4O3)nc2c1 (configuration not stated) 3.07%
CCN(CC)c1ccc2c(O)cc(=O)oc2c1 0.26%
O=C(CCc1ccccc1)N=C1SC2CS(=O)(=O)CC2N1c1ccc(F)cc1 (configuration not stated) 0.07%
COc1ccc2c(=O)c(-c3ccc(C)cc3)c(-c3ccccc3)oc2c1 0.1%
Cc1ccc2nc(C3CCCN3Cc3nc(CCC(C)C)no3)[nH]c2c1 (configuration not stated) 0.57%
COc1ccc(C(=O)Nc2nc3ccc(OC)cc3s2)cc1 0.38%
COc1cc(CCC(=O)NCC2CCCO2)cc(OC)c1OC (configuration not stated) 0.13%
CCSc1ccccc1C(=O)Nc1ccc([N+](=O)[O-])cc1OC -0.1%
N=C(N)c1ccccc1 3.36% and 4.08%
O=C(CSc1nc2c(cnn2-c2ccccc2)c(=O)[nH]1)NC1CCS(=O)(=O)C1 (configuration not stated) -0.1%
O=C(COC(=O)c1ccccc1[N+](=O)[O-])Nc1cccnc1Cl 0.32% [at 50 µM, hits give high values]
C[C@H](CO)N1C[C@H](C)[C@@H](CN(C)Cc2ccc(C(=O)O)cc2)Oc2c(NS(=O)(=O)c3ccccc3)cccc2C1=O 0.71%
COc1ccc(-c2c(C)oc3c(CN4CCOCC4)c(O)ccc3c2=O)cc1 0.06%
Brc1c(OCCOCCn2cncn2)ccc2ccccc12 -1.02%
NC(N)=N/N=C/c1ccc(OCc2ccc(Cl)cc2)cc1 -12.3%
Cn1c(N)c(C(=O)Nc2cccc(Cl)c2)c(=O)n(C)c1=O 0.32%
CC(C)Oc1ccc(C2c3c(oc4ccccc4c3=O)C(=O)N2CCCN2CCOCC2)cc1 (configuration not stated) 7.09%
Cc1ccc(C(=O)N2CCN(S(C)(=O)=O)C2)cc1 3.27%
CC(=O)c1ccc(C(C)(C)c2ccc(C(C)=O)s2)s1 1.04%
CN(C)S(=O)(=O)c1ccc(C(=O)N(c2ccccn2)c2ccccn2)cc1 0.22%
O=Nc1ccc(NOC(=O)c2ccccc2)cc1 0.94% [at 50 µM, hits give high values]
CCCOc1ccc(C2c3c(oc4ccccc4c3=O)C(=O)N2CCCN2CCOCC2)cc1 (configuration not stated) 3.1%
Cc1ccccc1OCC(=O)Nc1ccc(C(=O)Nc2ccccc2C(=O)O)cc1 0.645% [at 50 µM, hits give high values]
COc1ccc(C(=O)OCC(=O)NCC2CCCCC2)cc1F -0.21% [at 50 µM, hits give high values]
C=CCn1c(C)nnc1SCC(=O)c1[nH]c(C)c(C(C)=O)c1C -0.26%
COc1ccc(C(=O)NNC(=O)CCc2nc3ccccc3c(=O)[nH]2)cc1 -0.85%
CCOc1ccc(C(=O)NN2C(=O)C3C4C=CC(O4)C3C2=O)cc1 (configuration not stated) 0.49%
CN(C(=O)Cn1c(=O)oc2cc(S(=O)(=O)N3CCCC3)ccc21)C1CCCCC1 0.1%

Inhibition of phage lysis, inactive:
N=c1n(CCN2CCCCC2)c2ccccc2n1CC(O)c1cccc(Br)c1 (configuration not stated) 2.09%
N=C1/C(=C\c2ccc(SCc3ccco3)o2)C(=O)N=C2SC=NN12 7.18%
